Data as given in PubChem BioAssay AID1159580 (chemical genetic matrix, 2015).
Out of some 5,500 compounds screened, about 2,000 (36%) were called active. Roughly 18% stayed inconclusive and do not appear here. Cut-off read from the data, not from the text of the source: active = normalized growth mostly below about 0.91 (no sharp cut-off); inconclusive = no clear call, values can overlap the other calls; inactive = mostly above about 0.92. The list shows a part of the results.

Assay: chemical genetic growth profiling, strain panel (AID 1159580);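 note: tested at 20 µM; growth read once vehicle control cultures reached saturation at 30 °C; 1 = growth at the plate median or of vehicle wells; lower values mean less growth of the strain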
Settings: growth OD

Measured: normalized growth

Clc1ccc(C(c2ccc(Cl)cc2)C(Cl)(Cl)Cl)cc1
inactive: S. cerevisiae deletion strains, locus YJR043C, strain POL32, stronger effect = lower value 0.996 | S. cerevisiae deletion strains, locus YJR075W, strain HOC1, stronger effect = lower value 1.01 | S. cerevisiae deletion strains, locus YKL009W, strain mrt4, stronger effect = lower value 0.992 | S. cerevisiae deletion strains, locus YKL068W, stronger effect = lower value 1.02 | S. cerevisiae deletion strains, locus YKL085W, strain MDH1 (second series), stronger effect = lower value 1.01 | S. cerevisiae deletion strains, locus YKL085W, strain MDH1, stronger effect = lower value 1.01 | S. cerevisiae deletion strains, locus YKL160W, strain elf1, stronger effect = lower value 1.01 | S. cerevisiae deletion strains, locus YKL190W, strain CNB1, stronger effect = lower value 0.996 | S. cerevisiae deletion strains, locus YKR001C, strain vps1, stronger effect = lower value 0.997 | S. cerevisiae deletion strains, locus YKR026C, strain gcn3, stronger effect = lower value 1.01 | S. cerevisiae deletion strains, locus YKR091W, strain srl3, stronger effect = lower value 1 | S. cerevisiae deletion strains, locus YLL001W, strain dnm1, stronger effect = lower value 1.02 | S. cerevisiae deletion strains, locus YLL026W, stronger effect = lower value 1.01 | S. cerevisiae deletion strains, locus YLL041C, strain sdh2, stronger effect = lower value 1.01 | S. cerevisiae deletion strains, locus YLR027C, strain aat2, stronger effect = lower value 1.01 | S. cerevisiae deletion strains, locus YLR039C, strain RIC1, stronger effect = lower value 1.05 | S. cerevisiae deletion strains, locus YLR058C, strain SHM2, stronger effect = lower value 1.02 | S. cerevisiae deletion strains, locus YLR102C, strain apc9, stronger effect = lower value 0.992 | S. cerevisiae deletion strains, locus YLR221C, strain rsa3, stronger effect = lower value 1.01 | S. cerevisiae deletion strains, locus YLR258W, strain gsy2, stronger effect = lower value 1.01 | S. cerevisiae deletion strains, locus YLR262C, strain YPT6 (second series), stronger effect = lower value 0.985 | S. cerevisiae deletion strains, locus YLR262C, strain YPT6, stronger effect = lower value 0.999 | S. cerevisiae deletion strains, locus YLR268W, strain sec22, stronger effect = lower value 1 | S. cerevisiae deletion strains, locus YLR320W, strain mms22, stronger effect = lower value 0.99 | S. cerevisiae deletion strains, locus YLR330W, strain CHS5, stronger effect = lower value 1.02 | S. cerevisiae deletion strains, locus YLR342W, strain FKS1 (second series), stronger effect = lower value 1.04 | S. cerevisiae deletion strains, locus YLR342W, strain FKS1, stronger effect = lower value 1.01 | S. cerevisiae deletion strains, locus YLR357W, strain rsc2, stronger effect = lower value 1.03 | S. cerevisiae deletion strains, locus YLR370C, strain arc18, stronger effect = lower value 1.01 | S. cerevisiae deletion strains, locus YLR371W, strain rom2, stronger effect = lower value 0.995 | S. cerevisiae deletion strains, locus YLR384C, strain iki3, stronger effect = lower value 1 | S. cerevisiae deletion strains, locus YLR418C, strain cdc73, stronger effect = lower value 0.984 | S. cerevisiae deletion strains, locus YML016C, strain PPZ1, stronger effect = lower value 1.03 | S. cerevisiae deletion strains, locus YML032C, strain rad52, stronger effect = lower value 0.992 | S. cerevisiae deletion strains, locus YML120C, strain ndi1, stronger effect = lower value 0.997 | S. cerevisiae deletion strains, locus YML124C, strain tub3, stronger effect = lower value 1 | S. cerevisiae deletion strains, locus YMR058W, strain fet3, stronger effect = lower value 1.01 | S. cerevisiae deletion strains, locus YMR078C, strain ctf18, stronger effect = lower value 0.991 | S. cerevisiae deletion strains, locus YMR125W, strain sto1, stronger effect = lower value 1.01 | S. cerevisiae deletion strains, locus YMR129W, stronger effect = lower value 1.01 | S. cerevisiae deletion strains, locus YMR205C, strain PFK2, stronger effect = lower value 0.977 | S. cerevisiae deletion strains, locus YMR223W, strain ubp8, stronger effect = lower value 0.991 | S. cerevisiae deletion strains, locus YMR231W, strain pep5, stronger effect = lower value 1.01 | S. cerevisiae deletion strains, locus YMR263W, strain SAP30, stronger effect = lower value 1.02 | S. cerevisiae deletion strains, locus YMR307W, strain GAS1, stronger effect = lower value 0.918 | S. cerevisiae deletion strains, locus YNL067W, strain RPL9B, stronger effect = lower value 1.01 | S. cerevisiae deletion strains, locus YNL071W, strain lat1, stronger effect = lower value 1.02 | S. cerevisiae deletion strains, locus YNL128W, strain TEP1, stronger effect = lower value 1.02 | S. cerevisiae deletion strains, locus YNL153C, strain GIM3, stronger effect = lower value 1.02 | S. cerevisiae deletion strains, locus YNL209W, strain ssb2, stronger effect = lower value 1 | S. cerevisiae deletion strains, locus YNL233W, strain BNI4, stronger effect = lower value 1.01 | S. cerevisiae deletion strains, locus YNL248C, strain rpa49, stronger effect = lower value 1 | S. cerevisiae deletion strains, locus YNL250W, strain rad50, stronger effect = lower value 1 | S. cerevisiae deletion strains, locus YNL271C, strain bni1, stronger effect = lower value 0.997 | S. cerevisiae deletion strains, locus YNL298W, strain CLA4, stronger effect = lower value 1.02 | S. cerevisiae deletion strains, locus YNL307C, strain MCK1, stronger effect = lower value 0.963 | S. cerevisiae deletion strains, locus YNL322C, strain KRE1 (second series), stronger effect = lower value 1.01 | S. cerevisiae deletion strains, locus YNL322C, strain KRE1, stronger effect = lower value 1.02 | S. cerevisiae deletion strains, locus YNR049C, strain mso1, stronger effect = lower value 1.01 | S. cerevisiae deletion strains, locus YNR052C, strain pop2, stronger effect = lower value 0.991 | S. cerevisiae deletion strains, locus YOL006C, strain TOP1, stronger effect = lower value 1.02 | S. cerevisiae deletion strains, locus YOL012C, strain htz1 1.14 | S. cerevisiae deletion strains, locus YOL147C, strain pex11, stronger effect = lower value 1 | S. cerevisiae deletion strains, locus YOR001W, strain rrp6, stronger effect = lower value 1.01 | S. cerevisiae deletion strains, locus YOR061W, strain CKA2, stronger effect = lower value 1.01 | S. cerevisiae deletion strains, locus YOR069W, strain VPS5, stronger effect = lower value 1.01 | S. cerevisiae deletion strains, locus YOR070C, strain gyp1, stronger effect = lower value 1.01 | S. cerevisiae deletion strains, locus YOR080W, strain dia2, stronger effect = lower value 1.01 | S. cerevisiae deletion strains, locus YOR083W, strain WHI5, stronger effect = lower value 1.01 | S. cerevisiae deletion strains, locus YOR106W, strain vam3, stronger effect = lower value 0.988 | S. cerevisiae deletion strains, locus YOR136W, strain idh2, stronger effect = lower value 0.99 | S. cerevisiae deletion strains, locus YOR144C, strain elg1, stronger effect = lower value 1 | S. cerevisiae deletion strains, locus YOR184W, strain ser1, stronger effect = lower value 0.982 | S. cerevisiae deletion strains, locus YOR265W, strain rbl2, stronger effect = lower value 1.01 | S. cerevisiae deletion strains, locus YOR270C, strain vph1, stronger effect = lower value 1.01 | S. cerevisiae deletion strains, locus YOR290C, strain snf2, stronger effect = lower value 1 | S. cerevisiae deletion strains, locus YOR316C, strain cot1, stronger effect = lower value 1.01 | S. cerevisiae deletion strains, locus YPL051W, strain arl3, stronger effect = lower value 1 | S. cerevisiae deletion strains, locus YPL055C, strain LGE1, stronger effect = lower value 0.989 | S. cerevisiae deletion strains, locus YPL078C, strain atp4, stronger effect = lower value 1.01 | S. cerevisiae deletion strains, locus YPL106C, strain sse1, stronger effect = lower value 1.03 | S. cerevisiae deletion strains, locus YPL240C, strain hsp82, stronger effect = lower value 0.999 | S. cerevisiae deletion strains, locus YPL241C, strain CIN2, stronger effect = lower value 1.02 | S. cerevisiae deletion strains, locus YPR119W, strain clb2, stronger effect = lower value 0.998 | S. cerevisiae deletion strains, locus YPR141C, strain kar3, stronger effect = lower value 1.01 | S. cerevisiae deletion strains, locus YPR163C, strain tif3, stronger effect = lower value 0.998 | S. cerevisiae deletion strains, locus YPR167C, strain met16, stronger effect = lower value 0.997 | S. cerevisiae deletion strains, strain wtn01, stronger effect = lower value 0.997 | S. cerevisiae strains, strain wild type, stronger effect = lower value 1.01
